The structures appear in SMILES notation. Several values for one entry are separate records, joined by “and”; a condition that tells them apart may be missing. Equal entries are not always repeated. The whole screen tested about 260,000 compounds, of which about 1,500 (0.58%) were called active. Inconclusive results (about 5%) are left out.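 Rule for the calls: active = inhibition above a set limit at one or more doses, reproduced on every date tested; inconclusive = results disagree between test dates, or hit never tested in dose response; inactive = the rest.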 Not all results are given here. Potency and affinity values are given separately.

The test has as its target Virion infectivity factor (Human immunodeficiency virus type 1 group M subtype B (isolate BH10)) + Virion infectivity factor (Human immunodeficiency virus type 1 group M subtype B (isolate BRU/LAI)) + Virion infectivity factor (Human immunodeficiency virus type 1 group M subtype B (isolate PCV12)) + Virion infectivity factor (Human immunodeficiency virus type 1 group M subtype B (isolate HXB2)) + DNA dC->dU-editing enzyme APOBEC-3G (Homo sapiens) (UniProt P69720+P69721+P69722+P69723+Q9HC16). The experiment in a line: HIV-1 Vif–A3G interaction blockers – biochemical, TR-FRET, GST-Vif 1-94, biotin-A3G peptide, dose response retest, primary screen (AID 1117319).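 Note: Vif residues 1-94 fused to GST binding biotinylated APOBEC3G peptide 110-148; 0% = full assay without inhibitor and 100% = GST in place of GST-Vif.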 Conditions: TR-FRET GST-Vif / biotin-A3G peptide binding; active compounds read high.
Regarding `O=C(NCCc1ccccc1)c1nc2ncccn2n1`, the inhibition is 8.66% (inactive).
As for `COc1ccc(NC(=O)CCNS(=O)(=O)c2cccc3nonc23)cc1Cl`, the inhibition was 7.84% (inactive).
Consider `COc1ccc(/C=C(/CC(=O)NCc2ccc(Cl)cc2)c2nc3ccccc3s2)cc1`, for which the inhibition is 2.71% (inactive).
Regarding `COc1ccccc1/C=C(/CC(=O)NCc1ccc(F)cc1)c1nc2ccccc2s1`, the inhibition is -7% (inactive).
Regarding `COc1ccc(Cl)cc1C(=O)Nc1ccccc1N1CCN(C)CC1`, the inhibition was 1.41% (inactive).
Turning to `O=C(Nc1ccc(C(=O)O)cc1)/C(=C\c1ccco1)NC(=O)c1ccccc1`, the inhibition is 26.2% (inactive).
The figure for `COC(=O)/C(=C/c1ccco1)NC(=O)c1ccccc1` is 11.2% (inactive); for `Fc1ccc(-c2cc(C(F)(F)F)nc(-n3cccn3)n2)cc1` it is 21.7% (inactive); for `CCc1ccc2[nH]c(=O)c(C(c3nnnn3CCOC)N3CCN(c4ccccc4)CC3)cc2c1` (stereo not drawn) it is 9.41% (inactive) and 22.6% (inactive).
In the case of `CCc1ccc2[nH]c(=O)c(C(c3nnnn3CCOC)N3CCN(c4ccc(F)cc4)CC3)cc2c1` (stereo not drawn), the inhibition was 9.01% (inactive) and 16.1% (inactive).
The value for `Cc1ccc(SCC(=O)NNC(=O)CCS(=O)(=O)c2ccc(C)cc2)cc1` was -4.89% (inactive); that for `CCOCCCNC(=O)c1ccccc1Br` was 79.3% (inactive).
The figure for `CCCNC(=O)c1ccccc1C(=O)NCCC` is -3.84% (inactive); for `Cc1nn(-c2ccccc2)c(C)c1C1C(C#N)=C(N)Oc2n[nH]c(C)c21` (stereo not drawn) it is -0.66% (inactive).
In the case of `CCCCC(=O)Nc1cccc(-c2csc(-c3ccccc3)n2)c1`, the inhibition is -12.6% (inactive).
Regarding `O/N=C1\CC(O)Cc2nonc21` (stereo not drawn), the inhibition was -4.67% (inactive).
Turning to `CCCC(c1nnnn1CC(=O)OCC)N(Cc1cc2ccc(C)cc2[nH]c1=O)C1CCCC1` (stereo not drawn), the inhibition is 4.45% (inactive) and 9.64% (inactive).
For the compound `CCCC(c1nnnn1CC(=O)OCC)N(Cc1cc2c(C)cc(C)cc2[nH]c1=O)C1CCCC1` (stereo not drawn), the inhibition is 68.5% (inactive).
The figure for `O=C(Nc1ncn[nH]1)c1ccccc1O` is -9.78% (inactive).
As to `COc1ccc(N2C(=O)C3C4C=CC(C4)C3C2=O)c(OC)c1` (stereo not drawn), the inhibition was 1.91% (inactive).
On to `COc1ccc(NC(=O)CN2CCN(c3ccccc3F)CC2)cc1`, for which the inhibition is 8.91% (inactive).
With `COC(=O)c1ccc(CN(C(=O)N2CCN(C)CC2)S(=O)(=O)c2ccc(C)cc2)cc1`, the inhibition is 2.32% (inactive).
With `O=C(CSc1nc(-c2ccco2)cc(C(F)(F)F)n1)N1CCCc2ccccc21`, the inhibition was -15.3% (inactive) and -9.35% (inactive).
Consider `CN1CCN(C(=O)CSc2nc(-c3ccco3)cc(C(F)(F)F)n2)CC1`, for which the inhibition was -4.57% (inactive).
The value for `O=C(Nc1ccc(F)cc1)C(=O)C1C(=O)Nc2ccccc21` (stereo not drawn) was -6.37% (inactive); that for `Cc1ccc(NC(=O)C(=O)NCc2ccc(/C=C(/C#N)C(=O)NCc3cccnc3)o2)cc1` was 7.86% (inactive); that for `Cc1ccc(NC(=O)C(=O)NCc2ccc(/C=N/NC(=O)c3c(C)nc4cc(C)ccn34)o2)cc1` was 19.2% (inactive).
For the compound `CCOC(=O)C1=C(O)/C(=C\c2sccc2C)N=C1C`, the inhibition is 0.95% (inactive).
Turning to `Cc1ccc(NC(=O)C(=O)NCc2ccc(/C=N/NC(=O)c3c(C)nc4ccccn34)o2)cc1`, the inhibition was 26.2% (inactive).
Take `O=C(NCc1ccc(/C=c2\sc3n(c2=O)CCN=3)o1)C(=O)Nc1ccccc1`: the inhibition is -17% (inactive).
Consider `CCOC(=O)c1ccc(NC(=O)C(=O)NCc2ccc(/C=C(/C#N)C(=O)NCCOC)o2)cc1`, for which the inhibition was -2.3% (inactive).
In the case of `COC(=O)C1=C(O)/C(=C\c2ccc(OCC(=O)Nc3ccccc3)cc2)N=C1C`, the inhibition is -9.89% (inactive).
The figure for `CCOC(=O)C1=C(O)/C(=C\c2cccs2)N=C1C` is 15.1% (inactive).
Consider `O=C(COC(=O)/C=C/c1cccc(Br)c1)NCCC1=CCCCC1`, for which the inhibition is 12.4% (inactive).
The value for `Cc1cc(C(=O)N2CCN(c3ccccc3Cl)CC2)c(C)o1` was 3.3% (inactive); that for `C=CCNc1nc(-c2ccc(OC)cc2OC)cs1` was -8.96% (inactive); that for `COc1cc(NC(=O)COc2ccc(Cl)cc2)ccc1NC(=O)C(C)C` was 1.28% (inactive).
For `CCCSc1cc(N)cc([N+](=O)[O-])c1`, the inhibition is -12.3% (inactive).
`CCN(CC)CCN(C(=O)CCS(=O)(=O)c1ccccc1)c1nc2cc(C)cc(C)c2s1`: the inhibition was 7.31% (inactive).
Take `O=C(CSc1ncn[nH]1)Nc1ccc2c(c1)CCC2`: the inhibition is -3.75% (inactive).
Regarding `O=S(=O)(c1ccc(NC(=S)N/N=C/c2ccc(N3CCOCC3)cc2)cc1)N1CCOCC1`, the inhibition is 0.51% (inactive).
Turning to `O=[N+]([O-])c1cc(/C=N/NC(=S)Nc2ccccc2Cl)ccc1Cl`, the inhibition was 8.67% (inactive).
Turning to `CCCOc1ccc(/C=N/NC(=S)Nc2ccccc2[N+](=O)[O-])c(O)c1`, the inhibition was 5.31% (inactive).
On to `N#Cc1ccc(/C=N/NC(=S)Nc2ccc(S(=O)(=O)N3CCOCC3)cc2)cc1`, for which the inhibition is 27.6% (inactive).
With `CCOc1ccc(/C=N/NC(=O)C(OC)c2ccccc2)cc1` (stereo not drawn), the inhibition was -8.04% (inactive).
The figure for `Cc1nnc(N(C)C(=O)c2cccnc2)s1` is -3.79% (inactive); for `COc1ccc(/C=N/NC(=O)c2ccccc2)cc1CN1CCN(c2ccc(F)cc2)CC1` it is 1.7% (inactive); for `COc1ccc(/C=N/NC(=O)c2ccccc2O)cc1Cn1cc([N+](=O)[O-])cn1` it is 22.8% (inactive).
As for `COc1ccc(/C=N\NC(=O)c2cccc([N+](=O)[O-])c2)cc1Cn1cc([N+](=O)[O-])cn1`, the inhibition is 9.14% (inactive).
Regarding `COc1cc(C(=O)N/N=C/c2ccc(OC)c(CN3CCN(c4ccc(F)cc4)CC3)c2)ccc1O`, the inhibition was -4.76% (inactive).
On to `CC(=O)Oc1cc2c(cc1OC(C)=O)C(=O)CCCC2`, for which the inhibition is -3.59% (inactive).
As for `CCc1cccc2c(C(=O)CSc3nncn3C)c[nH]c12`, the inhibition is 3.36% (inactive).
For `O=C(COC(=O)c1ccccn1)NCc1cccc(Cl)c1`, the inhibition was 11.7% (inactive).
`CCC1CCCCN1C(=O)c1ccccc1OC1CCN(S(C)(=O)=O)CC1` (stereo not drawn): the inhibition is 6.69% (inactive).
Take `Oc1c(CN2CCOCC2)cc(-c2ccccc2)cc1CN1CCOCC1`: the inhibition is 2.33% (inactive).
As to `Cc1c(Cl)cc(C(C)C)c(O)c1CN1CCOCC1`, the inhibition was -0.22% (inactive).
For the compound `O=C(NCCCN1CCOCC1)c1csc2c1CCCC2`, the inhibition is -1.89% (inactive).
The value for `CCOc1ccc(-c2cc(C(=O)NCCCN3CCOCC3)c3ccccc3n2)cc1` was -4.67% (inactive).
In the case of `COc1ccc(C2NC(=O)NC(O)(C(F)(F)F)C2C(=O)c2ccccc2)cc1OC` (stereo not drawn), the inhibition is -3.65% (inactive).
For the compound `O=C1NC(c2cn(-c3ccccc3)nc2-c2cccs2)C(C(=O)c2cccnc2)C(O)(C(F)(F)F)N1` (stereo not drawn), the inhibition is 1.08% (inactive).
On to `CCC(Oc1ccccc1)C(=O)Nc1ccc(S(=O)(=O)N2CCOCC2)cc1` (stereo not drawn), for which the inhibition is 15.9% (inactive).
The value for `CCc1nc(SCC(=O)N2CCCC2)c2ccccc2n1` was 14.3% (inactive).
The figure for `CCOc1cc(C(=O)Nc2ccc(N3CCOCC3)cc2)cc(Br)c1OC` is 12.9% (inactive); for `Cc1ccc(S(=O)(=O)Nc2cc(C(F)(F)F)ccc2N2CCOCC2)cc1` it is 1.57% (inactive); for `O=S(=O)(Nc1cc(C(F)(F)F)ccc1N1CCOCC1)c1ccccc1` it is 2.04% (inactive).
`COc1ccc(NS(=O)(=O)c2cccc(C(=O)NCC3CCCO3)c2)cc1` (stereo not drawn): the inhibition is 1.68% (inactive).
The figure for `COc1ccccc1N1CCN(CC(=O)Nc2cccc(F)c2)CC1` is -5.83% (inactive).
The figure for `O=C(CN1CCCC1)Nc1ccc2c(c1)CCC2` is -3.44% (inactive); for `O=C(CN1CCN(Cc2ccccc2)CC1)Nc1ccc2c(c1)CCC2` it is -3.36% (inactive); for `CC1CCN(CCNC(=O)c2ccc(NC(=O)C3CCCO3)cc2)CC1` (stereo not drawn) it is 2.71% (inactive).
As to `O=C(Nc1ccc2c(c1)CN(Cc1ccccc1O)CC2)C1CCCO1` (stereo not drawn), the inhibition was -4.54% (inactive).
Consider `CCc1ccc(CC)c(S(=O)(=O)Nc2ccc(O)c(C(=O)O)c2)c1`, for which the inhibition is -4.21% (inactive).
In the case of `O=C(O)c1ccc(NS(=O)(=O)c2cc(Cl)ccc2Cl)cc1O`, the inhibition was 3.01% (inactive).
In the case of `O=C(Nc1ccc(Br)cc1)C1CCN(C(=O)c2ccc(F)cc2)CC1`, the inhibition was -10.6% (inactive).
`CCOC(=O)c1cnc(SCC(=O)OCC(=O)N(CC)C2CCS(=O)(=O)C2)nc1N` (stereo not drawn): the inhibition is 4.12% (inactive).
On to `COc1cccc(NC(=O)CN(C)C(=O)/C=C/c2cn(Cc3ccccc3)nc2-c2cccnc2)c1`, for which the inhibition is -9.6% (inactive).
For `O=C(Nc1ccc(F)cc1)C(c1ccccc1)N1CCN(S(=O)(=O)c2c(F)cccc2F)CC1` (stereo not drawn), the inhibition is 22.6% (inactive).
As for `Cc1ccc(S(=O)(=O)N2CCN(C(C(=O)Nc3ccc(F)cc3)c3ccccc3)CC2)cc1` (stereo not drawn), the inhibition is 69.8% (inactive).
As for `COC(=O)CCC(=O)OC1(C)C(=O)C=C2C=C(C3CC3)N(Cc3ccc(OC)cc3)C=C2C1=O` (stereo not drawn), the inhibition is 31.5% (inactive).
In the case of `CC(C)OCCCN1C=C2C(=O)C(C)(OC(=O)CCc3ccccc3)C(=O)C=C2C=C1c1ccc(C#N)cc1` (stereo not drawn), the inhibition is 12.3% (inactive).
In the case of `COC(=O)CCC(=O)OC1(C)C(=O)C=C2C=C(C3CC3)N(CCCOC(C)C)C=C2C1=O` (stereo not drawn), the inhibition is 20.5% (inactive).
As to `COc1ccc(N2C=C3C(=O)C(C)(OC(=O)CCc4ccccc4)C(=O)C=C3C=C2c2ccc(C#N)cc2)cc1` (stereo not drawn), the inhibition was 11.3% (inactive).
On to `O=[N+]([O-])c1ccc2nc(SCc3ccccc3Cl)sc2c1`, for which the inhibition is 2.57% (inactive).
For `CC(C)n1c(SCC(=O)N2c3ccccc3Sc3ccccc32)nc2c1c(=O)n(C)c(=O)n2C`, the inhibition was 1.71% (inactive).
The value for `Cc1ccc2cccc(SCC(=O)NCc3ccco3)c2n1` was 5.4% (inactive); that for `Cc1ccc(S(=O)(=O)N(C)c2ccc(C(=O)NCC(c3ccco3)N3CCCC3)cc2)cc1` (stereo not drawn) was -9.74% (inactive); that for `CC(C)(C)c1ccc(/C=C/C(=O)N2CCc3ccccc3C2)cc1` was 7.01% (inactive).
Take `Cc1ccc(/C=C/C(=O)N2CCc3ccccc3C2)cc1`: the inhibition was 0% (inactive).

The record behind these values is PubChem BioAssay AID1117319 (Southern Research Institute, 2015).
